Data published in PubChem BioAssay (NCI).
About 83,000 compounds went through this panel and 20% of them were active in at least one assay; those are over-represented in the sample as a whole.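 Each cell line was grown in a 96-well plate and treated with one concentration of compound for 48 hours. Values below 10 were considered active.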 A number with no mark means an inactive call. Calls of active or inactive are those of the source.

Key:
Assay in all cases: NCI-60 one-dose screen, 48 h (100 = growth as untreated, 0 = no growth, -100 = all killed)
Conditions in all cases: 10 µM unless noted
[1] = tested on: RPMI-8226 leukemia
[2] = tested on: OVCAR-8 ovarian
[3] = tested on: OVCAR-5 ovarian
[4] = tested on: OVCAR-4 ovarian
[5] = tested on: SK-OV-3 ovarian
[6] = tested on: IGROV1 ovarian
[7] = tested on: OVCAR-3 ovarian
[8] = tested on: HS 578T breast
[9] = tested on: NCI/ADR-RES ovarian
[10] = tested on: T-47D breast
[11] = tested on: BT-549 breast
[12] = tested on: MDA-MB-435 melanoma
[13] = tested on: SW-620 colon
[14] = tested on: MCF7 breast
[15] = tested on: HCC-2998 colon
[16] = tested on: KM12 colon
[17] = tested on: HCT-116 colon

In the case of `CC(=O)OC1CCC2(C)C(=CC3C4CCC(=O)C4(C)CCC32)C1` (stereo unspecified), the growth [1] is reported as 89.3%, the growth [2] is reported as 97.3% and the growth [3] is reported as 100%. The growth [4] was 103%, the growth [5] was 105% and the growth [6] was 105%. It also gave a growth [7] of 109%, a growth [8] of 119% and a growth [9] of 104%. The growth [10] was 105%, the growth [11] was 95.9% and the growth [12] was 116%. The growth [13] was 104%, the growth [14] was 97.6% and the growth [15] was 102%. For the same molecule, the growth [16] was 107%.
`O=C1/C(=C/c2ccc(F)cc2)C=C(c2ccccc2)N1CCc1ccccc1` gave a growth [1] of 89.3%, a growth [2] of 45.6% and a growth [3] of 78.7%. It also gave a growth [4] of 39.3%, a growth [5] of 29.1% and a growth [6] of 62.3%. It also gave a growth [7] of 53.1%, a growth [8] of 42.1% and a growth [9] of 58.2%. It also gave a growth [10] of 52.1%, a growth [11] of 79.3% and a growth [12] of 65.4%. It also gave a growth [13] of 70%, a growth [17] of 29.4% and a growth [15] of 85%. It also gave a growth [16] of 62.2%.
For `COc1ccc(-c2cc(-c3ccc(Nc4nc(Nc5ccc(Cl)cc5)nc(Nc5ccc(Cl)cc5)n4)cc3)nc(N)c2C#N)cc1`, the growth [1] was -23.5% (active), the growth [2] was 39.8% and the growth [3] was 37%. For the same molecule, the growth [4] was 14.6%, the growth [5] was 104% and the growth [6] was 6.53% (active). The growth [7] was -15.5% (active), the growth [8] was 29.2% and the growth [9] was 51%. For the same molecule, the growth [10] was 3.86% (active), the growth [11] was -55.3% (active) and the growth [12] was -1.59% (active). The growth [13] was -3.93% (active), the growth [17] was 20.2% and the growth [15] was -8.77% (active). It also gave a growth [16] of 27.7%.
With `COc1ccc2oc3c(C)c4c(c(C)c3c2c1)C(=O)N(Cc1ccccc1)C4=O` the growth [1] was 100%, the growth [2] was 91.2% and the growth [3] was 99.9%. For the same molecule, the growth [4] was 90.7%, the growth [5] was 103% and the growth [6] was 94.6%. For the same molecule, the growth [7] was 89.3%, the growth [8] was 85.5% and the growth [9] was 95.3%. The growth [10] was 95%, the growth [11] was 96.1% and the growth [12] was 99.2%. The growth [13] was 78.3%, the growth [17] was 65.5% and the growth [15] was 102%. The growth [16] was 97.4%.
With `CCCCN(CCCC)CC(C)(C)C(O)c1ccc(OC)c2ccccc12` (stereo unspecified) the growth [1] was 4.33% (active), the growth [2] was 74.2% and the growth [3] was 57.6%. For the same molecule, the growth [4] was 56.7%, the growth [5] was 79.1% and the growth [6] was -13.4% (active). For the same molecule, the growth [7] was -11.9% (active), the growth [8] was 55.7% and the growth [9] was 49.3%. The growth [10] was 52.9%, the growth [11] was 57.1% and the growth [12] was 59.3%. For the same molecule, the growth [13] was 33.4%, the growth [14] was 45.5% and the growth [15] was 51.9%. The growth [16] was 45.1%.
Work on `C=CCn1c(C)nc2cc(Nc3nc(Cl)nc4ccccc34)ccc21` yielded a growth [1] of 75.2%, a growth [2] of 93.8% and a growth [3] of 99.8%. It also gave a growth [4] of 91.2%, a growth [5] of 122% and a growth [6] of 116%. The growth [7] was 102%, the growth [8] was 92.7% and the growth [9] was 90.3%. The growth [10] was 81.5%, the growth [11] was 94.8% and the growth [12] was 93.3%. The growth [13] was 102%, the growth [14] was 94.6% and the growth [15] was 101%. The growth [16] was 95.2%.
With `N#Cc1c(N)nc2c(C#N)c(NC(=O)c3ccccc3)nn2c1-c1ccccc1` the growth [1] was 44.1%, the growth [2] was 77% and the growth [3] was 105%. The growth [4] was 88.8%, the growth [5] was 96.8% and the growth [6] was 59.1%. It also gave a growth [7] of 89.5%, a growth [8] of 94.7% and a growth [9] of 85.5%. For the same molecule, the growth [10] was 68.2%, the growth [11] was 97.6% and the growth [12] was 96.7%. It also gave a growth [13] of 103%, a growth [17] of 92.7% and a growth [15] of 103%. The growth [16] was 95.7%.
`O=C(NCCc1ccc(O)c(O)c1)C12CC3CC(CC(C3)C1)C2` was tested, and the growth [1] was 22.5%, the growth [2] was 95.6% and the growth [3] was 66.3%. For the same molecule, the growth [4] was 87.3%, the growth [5] was 86.7% and the growth [6] was 56.1%. The growth [7] was 86%, the growth [8] was 83.3% and the growth [9] was 61.1%. It also gave a growth [10] of 93.1%, a growth [11] of 92.7% and a growth [13] of 91%. For the same molecule, the growth [14] was 89.4%, the growth [17] was 82.6% and the growth [15] was 115%. For the same molecule, the growth [16] was 117%.
`O=C(Cc1ccc(F)c(F)c1)Nc1cc(C2(C(F)(F)F)CC2)nn1Cc1ccccc1` was tested, and the growth [1] was 3.57% (active), the growth [2] was 6.55% (active) and the growth [3] was 2.55% (active). For the same molecule, the growth [4] was 10.2%, the growth [5] was -24.7% (active) and the growth [6] was 30.3%. The growth [7] was 7.3% (active), the growth [8] was -2.64% (active) and the growth [9] was 4.36% (active). For the same molecule, the growth [10] was -8.37% (active), the growth [11] was 14.9% and the growth [12] was 0.174% (active). The growth [13] was 11.5%, the growth [17] was 6.07% (active) and the growth [15] was 17.2%. For the same molecule, the growth [16] was 1.89% (active).
In the case of `O=C1CCC2=C3C4CCCCC4C(=O)C4CCCC(OC2C1)C34` (stereo unspecified), the growth [1] is reported as -4.93% (active), the growth [2] is reported as 6.21% (active) and the growth [3] is reported as 108%. For the same molecule, the growth [4] was 22.1%, the growth [5] was 78.4% and the growth [6] was -2.77% (active). For the same molecule, the growth [7] was -28.8% (active), the growth [8] was 26.5% and the growth [9] was 3.01% (active). The growth [10] was 46.4%, the growth [11] was 7.09% (active) and the growth [12] was -68% (active). The growth [13] was 4.34% (active), the growth [14] was 12.8% and the growth [17] was -7.43% (active). The growth [16] was -2.73% (active).
`O=C(c1ccccc1)c1c(/C=C/c2ccc(Cl)cc2)nc2ccccc2c1/C=C/c1cccs1` was tested, and the growth [1] was 94.6%, the growth [2] was 98% and the growth [3] was 98.1%. The growth [4] was 96.3%, the growth [5] was 97.2% and the growth [6] was 94.1%. The growth [7] was 95.4%, the growth [8] was 106% and the growth [9] was 99.8%. It also gave a growth [10] of 94.6%, a growth [11] of 99.3% and a growth [13] of 110%. For the same molecule, the growth [14] was 92.3%, the growth [17] was 95.8% and the growth [15] was 103%. The growth [16] was 99.3%.
For `COc1c(CCC[P+](c2ccccc2)(c2ccccc2)c2ccccc2)cc2c(c1OC)OCO2`, the growth [1] was 8.37% (active), the growth [2] was 8.63% (active) and the growth [3] was 30.4%. For the same molecule, the growth [4] was 6.3% (active), the growth [5] was 14.1% and the growth [6] was 21.2%. The growth [7] was 7.21% (active), the growth [8] was 11.7% and the growth [9] was 103%. The growth [10] was 2.54% (active), the growth [11] was 11.5% and the growth [13] was 13.1%. For the same molecule, the growth [14] was 2.19% (active), the growth [17] was 5.97% (active) and the growth [15] was 24.1%. The growth [16] was 4.98% (active).
For `Cc1cccc(NC(=O)N/C(N)=N/c2nc(C)c(C)s2)c1`, the growth [1] was 28.8%, the growth [2] was 58% and the growth [3] was 82.3%. It also gave a growth [4] of 76%, a growth [5] of 65.6% and a growth [6] of 47.5%. For the same molecule, the growth [7] was 39.8%, the growth [8] was 43.9% and the growth [9] was 25.3%. The growth [10] was 40.1%, the growth [11] was 70.3% and the growth [13] was 25.7%. For the same molecule, the growth [14] was 27%, the growth [17] was 33.5% and the growth [15] was 63.7%. It also gave a growth [16] of 23.4%.
`CC(C)(C)OC(=O)Nc1ccc2c(c1)C(NC(=O)Nc1cccc(C#N)c1)CC(C)(C)O2` (stereo unspecified) showed a growth [1] of 22.3%, a growth [2] of 45.6% and a growth [3] of 87.6%. The growth [4] was 38.6%, the growth [5] was 58% and the growth [6] was 46%. For the same molecule, the growth [7] was 48%, the growth [8] was 85.5% and the growth [9] was 48%. For the same molecule, the growth [10] was 34.2%, the growth [11] was 29% and the growth [12] was 39.4%. For the same molecule, the growth [13] was 48.7%, the growth [14] was 32.1% and the growth [17] was 30.7%. For the same molecule, the growth [16] was 49.5%.
`Cc1cc[c-]cc1.Fc1c[c-]c(-c2ccccn2)c(F)c1.[Pt+2].c1ccc(P(C[PH+](c2ccccc2)c2ccccc2)c2ccccc2)cc1` was tested, and the growth [1] was -4.4% (active), the growth [2] was 11% and the growth [3] was 23.6%. For the same molecule, the growth [4] was -2.01% (active), the growth [5] was -3.95% (active) and the growth [6] was 23.5%. The growth [7] was 12.9%, the growth [8] was 39.6% and the growth [9] was 87.3%. For the same molecule, the growth [10] was 8.85% (active), the growth [11] was 20.6% and the growth [13] was 14.6%. The growth [14] was 6.01% (active), the growth [17] was 9.8% (active) and the growth [15] was 33.1%. It also gave a growth [16] of 18%.
With `COc1cc(OC)cc(C2CC(=O)Nc3c2c(C)nn3-c2nc3ccccc3[nH]2)c1` (stereo unspecified) the growth [1] was -8.64% (active), the growth [2] was 17.8% and the growth [3] was 50.2%. For the same molecule, the growth [4] was 42.4%, the growth [5] was -2.88% (active) and the growth [6] was 14.6%. For the same molecule, the growth [7] was 7.11% (active), the growth [8] was 27.1% and the growth [9] was 64.3%. The growth [10] was 12.6%, the growth [11] was 39.1% and the growth [12] was 9.66% (active). For the same molecule, the growth [13] was 24%, the growth [14] was 7.95% (active) and the growth [15] was 69.1%. The growth [16] was 30.5%.
